From paper PMC7862700, “An all-to-all approach to the identification of sequence-specific readers for epigenetic DNA modifications on cytosine”

How the values were obtained:
Assay in all cases: DAPPL (digital affinity profiling via proximity ligation, sequencing); 10 mM Tris-HCl pH 7.5, 50 mM NaCl, 1 mM DTT, 4% glycerol, room temperature, 30 min; GST-TFs on glutathione beads, 16-mer random dsDNA library, 0.1% formaldehyde crosslink after washing; high values mean tight binding
Details in all cases: protein: recombinant; tags: N-terminal GST; dsDNA, one strand shown
ERF = target: T1, ERF (Homo sapiens, UniProt P50548 1-548)
T1 sequence: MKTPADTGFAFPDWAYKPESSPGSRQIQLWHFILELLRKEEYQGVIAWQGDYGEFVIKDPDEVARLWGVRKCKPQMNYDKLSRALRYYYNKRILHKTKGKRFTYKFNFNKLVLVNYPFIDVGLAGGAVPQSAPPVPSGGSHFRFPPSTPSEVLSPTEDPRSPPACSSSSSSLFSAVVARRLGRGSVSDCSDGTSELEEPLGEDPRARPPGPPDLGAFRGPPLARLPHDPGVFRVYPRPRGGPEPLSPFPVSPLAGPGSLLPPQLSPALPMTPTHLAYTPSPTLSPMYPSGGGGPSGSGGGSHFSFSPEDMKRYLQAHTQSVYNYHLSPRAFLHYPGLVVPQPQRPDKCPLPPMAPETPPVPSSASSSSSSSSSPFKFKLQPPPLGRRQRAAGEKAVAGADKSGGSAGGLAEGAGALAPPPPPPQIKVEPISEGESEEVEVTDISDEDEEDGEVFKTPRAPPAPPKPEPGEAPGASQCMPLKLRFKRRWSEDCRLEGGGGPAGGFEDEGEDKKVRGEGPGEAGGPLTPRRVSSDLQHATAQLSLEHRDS
Outline: (§1)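 GST fusions of human transcription factors were expressed in yeast and captured with glutathione beads. Once given DNA barcodes and pooled alongside a tag-only sample, they were incubated for 30 min at room temperature with 200 nmole of a random double-stranded 16-mer DNA library in Tris/NaCl/DTT/glycerol buffer, then washed, crosslinked (0.1% formaldehyde), proximity-ligated, PCR-amplified and sequenced on an Illumina NextSeq500. The binding signal of each hexamer is its read frequency for a factor divided by its frequency for the tag-only sample.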

ETV3L = target: T2, ETV3L (Homo sapiens, UniProt Q6ZN32 1-361)
T2 sequence: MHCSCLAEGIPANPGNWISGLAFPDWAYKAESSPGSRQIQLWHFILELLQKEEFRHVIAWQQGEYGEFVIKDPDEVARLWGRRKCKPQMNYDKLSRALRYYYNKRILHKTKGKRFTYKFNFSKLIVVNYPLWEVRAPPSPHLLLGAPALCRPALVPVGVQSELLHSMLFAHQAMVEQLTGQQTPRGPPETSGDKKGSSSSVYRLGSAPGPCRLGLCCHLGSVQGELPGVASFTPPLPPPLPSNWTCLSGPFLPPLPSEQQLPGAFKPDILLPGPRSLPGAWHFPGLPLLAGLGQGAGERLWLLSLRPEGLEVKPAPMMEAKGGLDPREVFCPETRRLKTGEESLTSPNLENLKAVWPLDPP
Outline: as §1

ETS2 = target: T3, ETS2 (Homo sapiens, UniProt P15036 1-469)
T3 sequence: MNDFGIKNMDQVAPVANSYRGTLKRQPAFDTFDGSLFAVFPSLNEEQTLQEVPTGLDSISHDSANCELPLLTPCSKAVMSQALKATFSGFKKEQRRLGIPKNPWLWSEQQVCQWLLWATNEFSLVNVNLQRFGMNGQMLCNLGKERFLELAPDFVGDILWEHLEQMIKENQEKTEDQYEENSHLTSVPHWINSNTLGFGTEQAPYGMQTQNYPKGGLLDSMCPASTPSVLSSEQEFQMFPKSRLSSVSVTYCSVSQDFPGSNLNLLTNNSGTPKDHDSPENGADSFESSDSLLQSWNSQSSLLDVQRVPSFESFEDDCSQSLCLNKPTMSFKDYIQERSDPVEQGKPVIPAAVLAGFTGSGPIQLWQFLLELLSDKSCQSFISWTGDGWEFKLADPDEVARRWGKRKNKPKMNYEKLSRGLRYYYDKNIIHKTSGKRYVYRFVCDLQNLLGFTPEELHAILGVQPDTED
Outline: as §1

SPDEF = target: T4, SPDEF (Homo sapiens, UniProt O95238 1-335)
T4 sequence: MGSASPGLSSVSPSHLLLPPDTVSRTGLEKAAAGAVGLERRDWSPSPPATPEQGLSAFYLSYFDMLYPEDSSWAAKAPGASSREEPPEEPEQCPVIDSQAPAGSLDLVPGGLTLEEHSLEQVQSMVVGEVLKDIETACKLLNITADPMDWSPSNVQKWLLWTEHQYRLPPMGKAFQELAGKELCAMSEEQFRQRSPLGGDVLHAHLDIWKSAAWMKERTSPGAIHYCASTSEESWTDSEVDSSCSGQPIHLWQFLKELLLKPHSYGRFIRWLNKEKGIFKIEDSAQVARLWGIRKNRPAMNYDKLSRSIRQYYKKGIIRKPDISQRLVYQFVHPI
Outline: as §1

ETV7 = target: T5, ETV7 (Homo sapiens, UniProt Q9Y603 1-341)
T5 sequence: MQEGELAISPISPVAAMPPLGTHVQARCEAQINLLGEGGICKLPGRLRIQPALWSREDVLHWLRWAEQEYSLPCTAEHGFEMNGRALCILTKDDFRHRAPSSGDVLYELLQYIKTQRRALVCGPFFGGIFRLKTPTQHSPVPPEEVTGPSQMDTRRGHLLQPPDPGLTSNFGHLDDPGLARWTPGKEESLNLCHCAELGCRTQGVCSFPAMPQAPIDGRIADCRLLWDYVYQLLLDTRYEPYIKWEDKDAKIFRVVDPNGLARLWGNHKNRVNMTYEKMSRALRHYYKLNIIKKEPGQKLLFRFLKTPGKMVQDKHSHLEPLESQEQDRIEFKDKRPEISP
Outline: as §1

ELF5 = target: T6, ELF5 (Homo sapiens, UniProt Q9UKW6-2 1-255)
T6 sequence: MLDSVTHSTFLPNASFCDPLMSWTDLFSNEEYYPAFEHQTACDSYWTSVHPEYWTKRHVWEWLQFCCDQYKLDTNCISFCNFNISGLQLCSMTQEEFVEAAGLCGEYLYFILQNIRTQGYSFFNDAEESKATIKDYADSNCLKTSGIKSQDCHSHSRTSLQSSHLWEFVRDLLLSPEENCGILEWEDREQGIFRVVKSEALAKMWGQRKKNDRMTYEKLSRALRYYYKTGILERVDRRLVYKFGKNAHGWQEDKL
Outline: as §1

ETV3 = target: T7, ETV3 (Homo sapiens, UniProt P41162-2 1-143)
T7 sequence: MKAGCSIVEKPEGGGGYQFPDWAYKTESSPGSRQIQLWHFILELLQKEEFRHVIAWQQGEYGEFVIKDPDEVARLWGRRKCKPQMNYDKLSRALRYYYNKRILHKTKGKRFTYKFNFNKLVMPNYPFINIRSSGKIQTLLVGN
Outline: as §1

ETV6 = ETV6 (Homo sapiens, UniProt P41212 1-452)
Outline: as §1

ETV6, sequence (P41212 whole entry): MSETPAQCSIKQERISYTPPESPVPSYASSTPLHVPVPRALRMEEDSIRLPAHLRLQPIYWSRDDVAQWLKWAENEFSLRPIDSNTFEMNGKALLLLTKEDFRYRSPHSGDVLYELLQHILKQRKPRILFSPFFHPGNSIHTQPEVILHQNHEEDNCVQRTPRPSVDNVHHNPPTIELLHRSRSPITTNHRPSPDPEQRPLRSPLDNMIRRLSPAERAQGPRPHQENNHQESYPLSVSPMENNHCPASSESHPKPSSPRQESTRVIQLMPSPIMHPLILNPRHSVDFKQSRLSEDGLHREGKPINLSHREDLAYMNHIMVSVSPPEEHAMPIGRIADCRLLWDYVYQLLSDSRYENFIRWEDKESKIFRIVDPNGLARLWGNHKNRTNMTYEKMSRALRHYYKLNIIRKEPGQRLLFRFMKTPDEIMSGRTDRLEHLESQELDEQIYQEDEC

Sequence | binding signal (ERF) | binding signal (ETV3L) | binding signal (ETS2) | binding signal (SPDEF) | binding signal (ETV7) | binding signal (ELF5) | binding signal (ETV3) | binding signal (ETV6)
TGCCTC | 1.4 fold enrichment (6-mer frequency, TF over GST control) | 1.32 fold enrichment (6-mer frequency, TF over GST control) | 1.22 fold enrichment (6-mer frequency, TF over GST control) | 1.39 fold enrichment (6-mer frequency, TF over GST control) | 1.35 fold enrichment (6-mer frequency, TF over GST control) | 1.4 fold enrichment (6-mer frequency, TF over GST control) | 1.39 fold enrichment (6-mer frequency, TF over GST control) | 1.36 fold enrichment (6-mer frequency, TF over GST control)
ACCCTT | 1.2 fold enrichment (6-mer frequency, TF over GST control) | 1.21 fold enrichment (6-mer frequency, TF over GST control) | 1.1 fold enrichment (6-mer frequency, TF over GST control) | 1.2 fold enrichment (6-mer frequency, TF over GST control) | 1.1 fold enrichment (6-mer frequency, TF over GST control) | 1.19 fold enrichment (6-mer frequency, TF over GST control) | 1.19 fold enrichment (6-mer frequency, TF over GST control) | 1.15 fold enrichment (6-mer frequency, TF over GST control)
TCCGAA | 1.36 fold enrichment (6-mer frequency, TF over GST control) | 1.32 fold enrichment (6-mer frequency, TF over GST control) | 1.23 fold enrichment (6-mer frequency, TF over GST control) | 1.29 fold enrichment (6-mer frequency, TF over GST control) | 1.25 fold enrichment (6-mer frequency, TF over GST control) | 1.25 fold enrichment (6-mer frequency, TF over GST control) | 1.15 fold enrichment (6-mer frequency, TF over GST control) | 1.37 fold enrichment (6-mer frequency, TF over GST control)
GCGACT | 1.43 fold enrichment (6-mer frequency, TF over GST control) | 1.17 fold enrichment (6-mer frequency, TF over GST control) | 1.15 fold enrichment (6-mer frequency, TF over GST control) | 1.13 fold enrichment (6-mer frequency, TF over GST control) | 1.14 fold enrichment (6-mer frequency, TF over GST control) | 1.3 fold enrichment (6-mer frequency, TF over GST control) | 1.14 fold enrichment (6-mer frequency, TF over GST control) | 1.16 fold enrichment (6-mer frequency, TF over GST control)
AAATGT | 1.27 fold enrichment (6-mer frequency, TF over GST control) | 1.33 fold enrichment (6-mer frequency, TF over GST control) | 1.44 fold enrichment (6-mer frequency, TF over GST control) | 1.27 fold enrichment (6-mer frequency, TF over GST control) | 1.27 fold enrichment (6-mer frequency, TF over GST control) | 1.48 fold enrichment (6-mer frequency, TF over GST control) | 1.3 fold enrichment (6-mer frequency, TF over GST control) | 1.31 fold enrichment (6-mer frequency, TF over GST control)
CGATTC | 1.09 fold enrichment (6-mer frequency, TF over GST control) | 1.18 fold enrichment (6-mer frequency, TF over GST control) | 1.24 fold enrichment (6-mer frequency, TF over GST control) | 1.13 fold enrichment (6-mer frequency, TF over GST control) | 1.06 fold enrichment (6-mer frequency, TF over GST control) | 1.11 fold enrichment (6-mer frequency, TF over GST control) | 1.23 fold enrichment (6-mer frequency, TF over GST control) | 1.11 fold enrichment (6-mer frequency, TF over GST control)
CCGGCT | 1.59 fold enrichment (6-mer frequency, TF over GST control) | 1.69 fold enrichment (6-mer frequency, TF over GST control) | 1.71 fold enrichment (6-mer frequency, TF over GST control) | 2.32 fold enrichment (6-mer frequency, TF over GST control) | 1.74 fold enrichment (6-mer frequency, TF over GST control) | 1.92 fold enrichment (6-mer frequency, TF over GST control) | 1.7 fold enrichment (6-mer frequency, TF over GST control) | 1.77 fold enrichment (6-mer frequency, TF over GST control)
TTGTGT | 1.4 fold enrichment (6-mer frequency, TF over GST control) | 1.15 fold enrichment (6-mer frequency, TF over GST control) | 1.16 fold enrichment (6-mer frequency, TF over GST control) | 1.26 fold enrichment (6-mer frequency, TF over GST control) | 1.34 fold enrichment (6-mer frequency, TF over GST control) | 1.16 fold enrichment (6-mer frequency, TF over GST control) | 1.27 fold enrichment (6-mer frequency, TF over GST control) | 1.19 fold enrichment (6-mer frequency, TF over GST control)
TAAAAG | 1.2 fold enrichment (6-mer frequency, TF over GST control) | 1.1 fold enrichment (6-mer frequency, TF over GST control) | 1.18 fold enrichment (6-mer frequency, TF over GST control) | 1.08 fold enrichment (6-mer frequency, TF over GST control) | 1.19 fold enrichment (6-mer frequency, TF over GST control) | 1.16 fold enrichment (6-mer frequency, TF over GST control) | 1.12 fold enrichment (6-mer frequency, TF over GST control) | 1.23 fold enrichment (6-mer frequency, TF over GST control)
TTCCAT | 1.24 fold enrichment (6-mer frequency, TF over GST control) | 1.29 fold enrichment (6-mer frequency, TF over GST control) | 1.25 fold enrichment (6-mer frequency, TF over GST control) | 1.2 fold enrichment (6-mer frequency, TF over GST control) | 1.27 fold enrichment (6-mer frequency, TF over GST control) | 1.26 fold enrichment (6-mer frequency, TF over GST control) | 1.32 fold enrichment (6-mer frequency, TF over GST control) | 1.4 fold enrichment (6-mer frequency, TF over GST control)
TTCCGC | 2.75 fold enrichment (6-mer frequency, TF over GST control) | 2.9 fold enrichment (6-mer frequency, TF over GST control) | 3.21 fold enrichment (6-mer frequency, TF over GST control) | 2.77 fold enrichment (6-mer frequency, TF over GST control) | 3.02 fold enrichment (6-mer frequency, TF over GST control) | 4.41 fold enrichment (6-mer frequency, TF over GST control) | 3.37 fold enrichment (6-mer frequency, TF over GST control) | 3.62 fold enrichment (6-mer frequency, TF over GST control)
TATTGA | 1.12 fold enrichment (6-mer frequency, TF over GST control) | 1.22 fold enrichment (6-mer frequency, TF over GST control) | 1.12 fold enrichment (6-mer frequency, TF over GST control) | 1.17 fold enrichment (6-mer frequency, TF over GST control) | 1.14 fold enrichment (6-mer frequency, TF over GST control) | 1.11 fold enrichment (6-mer frequency, TF over GST control) | 1.19 fold enrichment (6-mer frequency, TF over GST control) | 1.16 fold enrichment (6-mer frequency, TF over GST control)
TGTCTT | 1.28 fold enrichment (6-mer frequency, TF over GST control) | 1.32 fold enrichment (6-mer frequency, TF over GST control) | 1.28 fold enrichment (6-mer frequency, TF over GST control) | 1.28 fold enrichment (6-mer frequency, TF over GST control) | 1.25 fold enrichment (6-mer frequency, TF over GST control) | 1.39 fold enrichment (6-mer frequency, TF over GST control) | 1.38 fold enrichment (6-mer frequency, TF over GST control) | 1.16 fold enrichment (6-mer frequency, TF over GST control)
TAATGC | 1.07 fold enrichment (6-mer frequency, TF over GST control) | 1.16 fold enrichment (6-mer frequency, TF over GST control) | 1.2 fold enrichment (6-mer frequency, TF over GST control) | 1.17 fold enrichment (6-mer frequency, TF over GST control) | 1.13 fold enrichment (6-mer frequency, TF over GST control) | 1.17 fold enrichment (6-mer frequency, TF over GST control) | 1.16 fold enrichment (6-mer frequency, TF over GST control) | 1.13 fold enrichment (6-mer frequency, TF over GST control)
CTTGGA | 1.12 fold enrichment (6-mer frequency, TF over GST control) | 1.11 fold enrichment (6-mer frequency, TF over GST control) | 1.14 fold enrichment (6-mer frequency, TF over GST control) | 1.22 fold enrichment (6-mer frequency, TF over GST control) | 1.14 fold enrichment (6-mer frequency, TF over GST control) | 1.09 fold enrichment (6-mer frequency, TF over GST control) | 1.08 fold enrichment (6-mer frequency, TF over GST control) | 1.03 fold enrichment (6-mer frequency, TF over GST control)
